Assay outcomes: PubChem, National Center for Advancing Translational Sciences (NCATS)
GAA inh: qHTS Assay for Inhibitors of Human alpha-Glucosidase as a Potential Chaperone Treatment of Pompe Disease. actives 0.005% (n = 200,000). Potency, µM (doses to about 76.9 µM), most hits filed as inhibitors. Lysosomal alpha-glucosidase (Homo sapiens), P10253. purified human GAA, 4-MU-alpha-glucoside fluorescence
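Endpoint fluorogenic read: 20 min room-temperature reaction of 4 nM human alpha-glucosidase with 400 uM 4-methylumbelliferyl-alpha-D-pyranoside, pH 5.0, quenched with 1M NaOH/1M glycine pH 10. AC50 from Hill modeling.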
GAA glycogen: qHTS Assay for Inhibitors and Activators of Human alpha-Glucosidase Cleavage of Glycogen. recombinant GAA, glycogen substrate, Amplex Red glucose oxidase fluorescence. Potency, µM (highest dose often 76.4 µM), most hits filed as inhibitors. actives 0.38% (n = 300,000). AID 2100, 2009;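 note: the screen sought inhibitors and activators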
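qHTS, 1536-well; enzyme 4 nM final; cpd up to 77 uM; substrate bovine liver glycogen 30 ug; 50 mM citrate/phosphate pH 5.0, 0.01% Tween-20; 37 C, 40 min; Amplex Red detection 45 min RT; Hill fit → AC50.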
GLA spleen mod: qHTS Assay for Inhibitors and Activators of Human alpha-Galactosidase From Spleen Homogenate; Alpha-galactosidase A (Homo sapiens), P06280; AID 2107, 2009; human spleen homogenate, 4MU-alpha-Gal fluorescence, 40 min; Potency, µM (highest dose often 80 µM), usual class: inhibitors; actives 0.008% (n = 240,000)
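Inhibition or activation of alpha-galactosidase in human spleen homogenate is scored by 4-MU fluorescence after 40 min at 37C, pH 5.0, with 1 mM substrate. AC50s come from concentration-response fitted to the Hill equation.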
N370S GC mod: qHTS Assay for Inhibitors and Activators of N370S glucocerebrosidase as a Potential Chaperone Treatment of Gaucher Disease. Lysosomal acid glucosylceramidase (Homo sapiens), P04062. N370S GC spleen homogenate, 4MU-glucoside fluorescence. Potency, µM (doses to about 59.4 µM), hits mostly inhibitors. actives 0.092% (n = 330,000)
GLA inh pH 4.5: qHTS Assay for Inhibitors of Human alpha-Galactosidase at pH 4.5 | 230,000 tested, under 10 active | activity change, negative = inhibition, % at 105 µM | purified enzyme, 4-MU-alpha-Gal fluorescence, pH 4.5 | Alpha-galactosidase A (Homo sapiens), P06280
Target sequence (P06280 whole entry, looked up): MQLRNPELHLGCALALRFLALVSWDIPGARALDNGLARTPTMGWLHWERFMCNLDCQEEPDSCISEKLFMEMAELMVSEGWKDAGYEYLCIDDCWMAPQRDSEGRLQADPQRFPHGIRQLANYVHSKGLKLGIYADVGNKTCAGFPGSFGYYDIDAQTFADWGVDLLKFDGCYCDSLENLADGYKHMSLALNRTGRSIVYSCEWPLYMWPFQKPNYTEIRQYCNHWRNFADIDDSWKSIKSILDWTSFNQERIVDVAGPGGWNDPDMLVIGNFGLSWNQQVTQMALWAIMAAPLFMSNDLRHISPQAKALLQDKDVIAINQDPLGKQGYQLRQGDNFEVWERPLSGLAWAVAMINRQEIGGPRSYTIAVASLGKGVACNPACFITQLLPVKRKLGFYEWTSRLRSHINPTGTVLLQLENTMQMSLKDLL
aGlu spleen mod: qHTS Assay for Inhibitors and Activators of Human alpha-Glucosidase From Spleen Homogenate; Lysosomal alpha-glucosidase (Homo sapiens), P10253; actives 0.006% (n = 240,000); Potency, µM (titrated, usually from 79.9 µM), hits mostly inhibitors; human spleen homogenate, 4-MU-alpha-glucoside fluorescence
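Human spleen homogenate (1 ug) with 4-methylumbelliferyl-alpha-D-glucopyranoside (1 mM final) in 50 mM citrate/phosphate pH 5.0, 0.01% Tween-20; 40 min at 37 C. Stopped at pH 10; 4-MU fluorescence Ex 365/Em 440 nm; AC50 by Hill fit.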
Of the large screens only hits and unclear results are named; the others gave an inactive call. Hits are enriched below; roughly 0.43% of the tested compounds scored in any of these assays. Calls come from the whole dose curve; as a rule, active = well fitted curve in the direction sought with a large enough effect; inconclusive = small, poorly fitted or top-dose-only effect, or another doubt; inactive = no such curve, though single readings can be large; an effect the other way counts as inactive or inconclusive.

N#Cc1c(N)nc(N)nc1Nc1ccc(Br)cc1	none
COc1cc(-c2nnc(SCc3cc(=O)oc4cc(O)c(O)cc34)o2)cc(OC)c1OC	GAA glycogen 16µM
CCOC(=O)CNc1c(-c2ccc(OC)cc2)nc2ccc(Cl)cn12	GAA glycogen inconclusive, N370S GC mod inconclusive
CCN(C(=O)c1c(C)cc(=O)oc1C)c1ccc2c(c1)OCO2	none
O=[N+]([O-])c1ccc(N/N=C/c2c[nH]c3ccccc23)cc1	GAA glycogen 18µM (no result: N370S GC mod)
COC(=O)c1cc(O)c(OCc2ccccc2)c(O)c1	none
CCC1CN(S(=O)(=O)c2ccc3c(c2)NC(=O)CC(=O)N3)c2cc(Cl)ccc2O1 (configuration not stated)	N370S GC mod 1.6µM (no result: GAA inh, GLA spleen mod, GLA inh pH 4.5, aGlu spleen mod)
Cc1c(NC(C)c2ccccc2O)c(=O)n(-c2ccccc2)n1C (configuration not stated)	GAA glycogen 28µM
CCOC(=O)Cc1csc(NC(=O)Nc2ccc(OC(F)(F)F)cc2)n1	none
CCCCCCn1c(=O)c(Cc2ccccc2)c(O)c2ccccc21	N370S GC mod inconclusive
CC1Sc2ccc(S(=O)(=O)CCC(=O)Nc3cc(F)ccc3F)cc2NC1=O (configuration not stated)	N370S GC mod 10µM (no result: GAA inh, GAA glycogen, GLA spleen mod, GLA inh pH 4.5, aGlu spleen mod)
COc1cc(C2NC(=O)NC(C)=C2C(=O)OCc2ccc(C)cc2)cc(OC)c1O (configuration not stated)	GAA glycogen 9.9µM
CC1(C)Cc2c(c(-c3ccccc3)nc3[nH][nH]c(=O)c23)CO1	GAA glycogen 5µM
Cc1cc(O)c(/C=N/Nc2ccccc2Cl)c(=O)o1	GAA glycogen 25µM
COCCn1c(=S)[nH]c2ccc(N(C)C)cc2c1=O	GAA glycogen inconclusive
CCCOC(=O)C1C2C=CC3(CN(c4cccc(Cl)c4)C(=O)C13)O2 (configuration not stated)	none
Cc1cc(C(F)(F)F)nn1CC(=O)NNC(=S)Nc1ccc(F)cc1	GAA glycogen 40µM (no result: N370S GC mod)
Nc1cnc(Nc2ccc(Br)cc2)nc1N	GAA glycogen 7µM, N370S GC mod inconclusive
COc1ccc(O)c(-c2cc(-c3cccs3)[nH]n2)c1	GAA glycogen 40µM
COc1ccc(C2NC3=C(CCCC3)C(C#N)(C#N)C2(C#N)C#N)cc1 (configuration not stated)	none
CCOc1ccc(NC(=S)N(CCc2c(C)[nH]c3ccc(C)cc23)Cc2ccco2)cc1	GAA glycogen 35µM
CCCCCCC1(C)NC(=S)N(c2ccccc2)N1 (configuration not stated)	GAA glycogen inconclusive
COc1ccc(O)c(/C=N/c2sc(C)c(C)c2C#N)c1	GAA glycogen 14µM
COc1ccc(Nc2nc(-c3ccccc3)nc3ccccc23)cc1	N370S GC mod inconclusive (no result: GAA inh, GLA spleen mod, GLA inh pH 4.5, aGlu spleen mod)
CC(Oc1ccc(Br)cc1)C(=O)N1CCC(C(N)=O)CC1 (configuration not stated)	none
O=c1[nH]c(CN2CCN(CCO)CC2)nc2ccccc12	none
Nc1cc(S(=O)(=O)Nc2cc(Cl)ccc2Cl)ccc1N1CCCC1	GAA glycogen 18µM (no result: GAA inh)
Cc1ccc(-c2nc(C#N)c(NCC3CCCO3)o2)cc1 (configuration not stated)	GAA glycogen inconclusive
CCSc1nnc2c(n1)[nH]c1c(C)cccc12	none
Cc1ccc(S(=O)(=O)Nc2cc(Cl)c(O)cc2C)cc1	GAA glycogen 22µM
COc1ccc(S(=O)(=O)Nc2c(C(=O)O)[nH]c3ccc(OC)cc23)cc1	GAA glycogen inconclusive (no result: GAA inh, GLA spleen mod, GLA inh pH 4.5, aGlu spleen mod)
O=c1[nH]c(CN2CCN(c3ccccc3O)CC2)nc2ccccc12	GAA inh inconclusive, GAA glycogen 7.9µM
COc1ccc(C(=O)c2ccccc2)c2c(O)ccc(C(=O)c3ccccc3)c12	none
O=C(c1ccc(-n2nc(C(F)(F)F)c3c2CCCC3)cc1)N1CCOCC1	none
O=C(O)c1cc(NCc2cccs2)ccc1N1CCOCC1	GAA glycogen 9.9µM
CCOC(=O)Cc1csc(NC(=O)NC2(C(F)(F)F)Oc3ccc(Cl)cc3O2)n1 (configuration not stated)	GAA glycogen 11µM
C=CCN=c1scc(C)n1/N=C/c1ccc(O)c(O)c1	GAA glycogen inconclusive
Cc1ccc(C(=O)NNc2nc3ccccc3nc2C(F)(F)F)cc1	GAA glycogen 16µM
Nc1ccccc1Nc1cccc(C(F)(F)F)c1	GAA glycogen 11µM (no result: aGlu spleen mod)
O=C(CCNC(=O)c1ccc(Cl)cc1)NCc1ccccc1Cl	none (no result: GAA inh, GAA glycogen, GLA spleen mod, GLA inh pH 4.5, aGlu spleen mod)
CCn1c2c(c3cc(Cl)ccc31)CCCC2=O	none
CCOCC(=O)Nc1cccc(OC)c1	none
O=C(N/N=C/C1CC=CCC1)c1ccccc1O (configuration not stated)	GAA glycogen 32µM
C=CCc1cccc(C=Nc2cc(Br)ccc2O)c1O	GAA glycogen inconclusive
CC(C)Oc1ccc(S(=O)(=O)N2CCOCC2)cc1NC(=O)CC1OC(=O)c2ccccc21 (configuration not stated)	none (no result: GAA inh, GAA glycogen, GLA spleen mod, GLA inh pH 4.5, aGlu spleen mod)
Cc1c(NC(C)C)c(=O)n(-c2ccccc2)n1C	none (no result: GAA inh, GAA glycogen)
COC(=O)Cc1ccc(O)c(N)c1	GAA glycogen 5.6µM
Cc1ccc(C2C3C(=O)N(c4ccc(C)cc4)C(=O)C3N3CCCN23)cc1 (configuration not stated)	GAA glycogen inconclusive (no result: GAA inh)
COc1ccc2[nH]c(C(=O)O)c(NS(=O)(=O)c3ccc(OC)c(OC)c3)c2c1	GAA glycogen 4µM
CCOC(=O)Cc1csc(NC(=O)NC2(C(F)(F)F)Oc3ccccc3O2)n1	GAA glycogen 18µM
Cc1ccc(C(=O)Nc2nc3ccccc3n3nnnc23)cc1	none
COc1ccc(S(=O)(=O)c2c(C)c(NS(=O)(=O)c3ccccc3)cc(C)c2O)cc1	GAA glycogen inconclusive
COC(=O)c1cc(NCc2cccs2)ccc1N1CCOCC1	GAA glycogen inconclusive
COC(=O)C1=C(C)N(Cc2ccc(C)cc2)C(=O)/C1=C\c1cc(OC)c(OC)c(OC)c1	none
CC1=C(C(=O)Nc2cccnc2)C(c2ccc(Cl)cc2)n2nc(SCc3ccccc3)nc2N1 (configuration not stated)	GAA glycogen 25µM (no result: GAA inh, GLA spleen mod, N370S GC mod, GLA inh pH 4.5, aGlu spleen mod)
Cc1ccc([N+](=O)[O-])cc1-c1[nH]c(-c2ccc(O)c(O)c2)nc1-c1ccccc1	GAA glycogen 14µM, N370S GC mod inconclusive
Cc1c(NS(=O)(=O)c2ccccc2)cc(C(C)C)c(O)c1S(=O)(=O)c1ccc(Cl)cc1	GAA glycogen 11µM (no result: GAA inh, GLA spleen mod, N370S GC mod, GLA inh pH 4.5, aGlu spleen mod)
Cc1c(NC(=O)C(=O)/C=C(\O)c2ccc(Cl)cc2)c(=O)n(-c2ccccc2)n1C	GAA glycogen inconclusive
